BAZ2B block: blocks human BAZ2B | Q9UIF8 | AlphaScreen BAZ2B-H3K14Ac peptide displacement | Potency, µM (highest dose often 114 µM), most hits filed as inhibitors | actives 4.4% (n = 360,000) | AID 504333; also: nearly all actives have a fitted effect of over 60% in size
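Compounds, titrated to a top concentration of 110 uM, were incubated 30 min at room temperature with preformed BAZ2B/acetyl-K14 H3 peptide complex (50 nM each). Proximity signal was measured by AlphaScreen after 20 min with beads.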
Six1-Eya2 inh: blocks human Six1 binding to Eya2 | actives 0.56% (n = 360,000) | activity change, % (no concentration beside the values) | AlphaScreen GST-Six1/His-Eya2 binding, biochemical; hits give low values | Q15475+O00167; in the data active = activity change below about -65%; inconclusive = mostly about -30% to -63%
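AlphaScreen luminescence read after one hour at 37 °C in darkness. Pin-transferred compounds met GST-Six1 and His-Eya2 protein (5X stock 250 nM/500 nM) plus glutathione donor and Ni-chelate acceptor beads (5X, 50 ug/mL).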
JMJD2A Tudor: JMJD2A Tudor domain (human) inhibition | AID 504339 | AlphaScreen JMJD2A-Tudor / H3K4me3 peptide binding | actives 4.4% (n = 390,000) | Potency, µM (top dose mostly 114 µM), most hits filed as inhibitors | O75164; also: nearly all actives have a fitted effect of over 50% in size
G9a block: inhibitors of human histone lysine methyltransferase G9a. actives 8.8% (n = 350,000). Q96KQ7. Potency, µM (doses to about 102 µM), hits mostly inhibitors. G9a H3K9 monomethylation, AlphaScreen, 2 h; also: nearly all actives have a fitted effect of over 75% in size
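G9a (20 nM) preincubated 15 min RT with compounds, then 500 nM biotinylated H3K9 peptide and 20 uM SAM added; 2 h RT reaction. Monomethyl-H3K9 product detected by AlphaScreen with anti-H3K9me1 antibody, streptavidin donor and anti-rabbit IgG acceptor beads.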
HP1b binding inh: HP1-beta chromodomain-methylated histone interaction inhibition; P83916; AlphaScreen HP1-beta / biotin-H3K9me3 peptide binding; Potency, µM (doses to about 114 µM), usual class: inhibitors; actives 0.56% (n = 390,000); also: nearly all actives have a fitted effect of over 70% in size
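AlphaScreen: HP1-beta (50 nM) preformed 30 min with biotin-H3(1-18)K9me3 peptide (50 nM) in PBS pH 7.4, 0.01% Tween-20. Compound added for 30 min at RT, then streptavidin donor/nickel chelate acceptor beads (10 ug/mL) for 30 min.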
CtBP-E1A blk: inhibitors of CtBP/E1A interaction; activity change, % (no concentration beside the values); actives 0.49% (n = 340,000); AlphaScreen GST-E1A/His-CtBP binding, 1536-well; hits give low values; in the data active = activity change below about -65%; inconclusive = mostly about -30% to -63%
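AlphaScreen with 125 nM GST-E1A and 125 nM His-CtBP (5X stocks) in Tris pH 8.0, 300 mM NaCl, BSA, Tween 20, TCEP. Compounds preincubated 2 h at 37 deg C, then glutathione donor/nickel acceptor beads added for 1 h at 37 deg C in dark.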
A number is an active result; – = inactive; ? = inconclusive; · = no result shown; [ ] = dose if it differs, or a comment. Compounds with a hit are over-represented: about 10% of the library has one in this group of screens. Unless noted, calls follow the shape of the dose curve; as a rule, active = well fitted inhibition curve with a large enough effect; inconclusive = small, poorly fitted or top-dose-only effect; inactive = no such curve, though single readings can be large or run the other way.

SMILES	BAZ2B block	Six1-Eya2 inh	JMJD2A Tudor	G9a block	HP1b binding inh	CtBP-E1A blk
COc1cccc(N2CCN(C(=O)C3Cc4ccccc4N3C(C)=O)CC2)c1 (centres undefined)	–	·	–	–	–	·
N/C(=N\OC(=O)COc1ccc(Br)cc1)c1ccncc1	–	–	–	–	–	–
COc1ccc(NC2CCN(C3CC(=O)N(c4ccc(F)c(Cl)c4)C3=O)CC2)cc1 (centres undefined)	45µM	–	?	?	?	–
O=C(NCNC(=O)c1ccccc1)c1ccccc1	–	–	–	–	–	–
Cc1sc(-n2c(C)ccc2C)c(C#N)c1C	–	–	–	7.9µM	–	–
O=C(Nc1cc(Cl)cc(Cl)c1)c1ccc(F)c(S(=O)(=O)N2CCc3ccccc32)c1	–	·	–	–	–	·
C#CCOCCOCCOCCNc1nc(N2CCN(C(=O)[C@H]([C@@H](C)CC)n3cc([C@@H](N)CC(C)C)nn3)CC2)nc(N2CCN(C(=O)[C@H](Cc3cc4ccccc4[nH]3)n3cc([C@@H](N)Cc4ccc(O)cc4)nn3)CC2)n1	50µM	–	56µM	–[12.7 µM]	–	–
CC1=CC(C)(C)n2c(O)c(N=N)c3c(C)c(C)cc1c32	35µM	–	?	–[12.7 µM]	?	–
COc1ccc(Nc2nc(-c3cccs3)cs2)c(OC)c1	31.6µM	–	2.51µM	11.2µM	50.1µM	–
C/C(=N/NS(=O)(=O)c1ccc(C)cc1C)c1ccc2c(c1)OCO2	–	–	–	·	–	–
N#CC(c1ccccc1)c1cccc(Cl)n1 (centres undefined)	–	–	–	–	–	–
CCCN1CNc2c(c(=O)[nH]c(=S)n2CCCc2ccccc2)C1	·	·	–	·	–	·
CCOC(=O)CSc1nc2sc3c(c2c(=O)n1-c1ccccc1)CC(C(C)C)OC3 (centres undefined)	–	·	–	–	–	·
CCNc1ncc2nc(-c3ccc(F)cc3)c(=O)n(CCc3ccccc3)c2n1	·	·	·	–[0.501 µM]	·	·
CCc1nn(CC(=O)NCCCc2ccccc2)c(=O)c2cc3ccccc3n12	–	·	–	–	–	·
CCC(=O)N1CCc2cc(S(=O)(=O)CCC(=O)N3CCN(c4cc(C)ccc4C)CC3)ccc21	·	·	–	–	–	·
O=C(NCCCSc1ccccc1)c1cc(Cl)ccc1O	50.1µM	–	–	35.5µM	–	–
COc1ccc2c(c1)c1c(c(=O)n(-c3ccccc3C)c(=O)n1C)n2C	–	·	–	–	–	·
Cn1c2ccccc2c2c(C(=O)NCc3ccco3)cn(C3CCCCC3)c(=O)c21	?	–	–	?	–	–
Cc1cc2c(s1)c1cnn(Cc3c(F)ccc(C)c3Cl)c(=O)c1n2C	·	·	–	·	·	·
Cc1cc(=O)n2cccc(O)c2n1	13µM	?	?	·	–	·
CCCN(CCC)C(=O)Cn1nnc2sc(-c3ccccc3)cc2c1=O	?	·	–	13µM	–	·
CC(OC(=O)c1cccc(-n2cnnn2)c1)C(=O)c1ccccc1 (centres undefined)	–	–	–	?	–	–
C=CCn1c(C)csc1=Nc1ccccc1C	50.1µM	–	56.2µM	50.1µM	50.1µM	–
CC(C)CCNC(=O)C1CCN(C(=O)N2CCOc3ccc(Cl)cc32)CC1	–	·	–	–	–	·
SMILES	BAZ2B block	Six1-Eya2 inh	JMJD2A Tudor	G9a block	HP1b binding inh	CtBP-E1A blk
Cc1cccc(C(=O)Nc2ccc(N3CCC(N4CCCCC4)CC3)c(C(=O)O)c2)c1	–	·	–	–	–	·
Cn1c(Cc2c[nH]c3ccccc23)n[nH]c1=S	–	–	5.01µM	?	–	–
N#Cc1ccsc1NC(=O)c1ccccn1	10µM	-67	20µM	?	–	?
CSc1ccc(CNc2ccc(Cl)cc2)cc1	–	–	–	·	–	–
CCOC(=O)c1c(-c2ccc(C)cc2)csc1NC(=O)c1nc(SCC)ncc1Cl	–	·	–	–	–	·
CCCn1cc(S(=O)(=O)c2cccc(Cl)c2)c(=O)c2cc(F)c(N3CCOCC3)cc21	–	·	–	–	–	·
CC(=O)N(Cc1cc(=O)[nH]c2ccccc12)c1ccc(C)cc1	–	–	–	32µM	–	–
CCOC(=O)CC(=O)Nc1ccc(Br)cc1C(=O)O	–	–	56µM	?	–	–
CCCOc1cc(N(CC)CC)ccc1/C=C(/C#N)c1nc2ccc(C)cc2[nH]1	?	–	–	20µM	–	–
CCOc1ccc(OCCN2CCCCC2)cc1	56.2µM	–	10µM	7.94µM	–	–

Screening results from PubChem.
